The record followed here is PubChem BioAssay (EPA / NIEHS).

Assay [1] in a line: ATG_GRE_CIS: Attagene CIS-FACTORIAL HepG2 Assay for human Glucocorticoid Response Elements (GRE) (AID 2282947). To be noted: HepG2 GRE cis-reporter, Attagene multiplex mRNA; actives raise or lower the signal. The method in brief:
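Cells (HepG2) bearing transfected cis-promoter reporter transcription units were treated with chemical for 24 hours. Reporter mRNA was measured via RT-PCR with capillary electrophoresis, and activity was fitted in both directions relative to DMSO.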

The nature of assay [2]: ATG_ISRE_CIS: Attagene CIS-FACTORIAL HepG2 Assay for human Interferon Regulatory Factor 1 (IRF1) binding to an Interferon-Stimulated Response Element (ISRE) (AID 2282948). The conditions noted are these: HepG2 ISRE cis-reporter (Attagene), mRNA transcription readout; actives raise or lower the signal. An outline of the steps:
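Uses HepG2 liver cells transfected with cis-regulated reporters and measures mRNA 24 h post-dosing through RT-PCR, primer-extension labelling and capillary electrophoresis, with DMSO as negative control.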

Assay [3] is described as follows: ATG_M_32_CIS: Attagene CIS-FACTORIAL HepG2 Assay for M32 Transcription Factor (Internal Marker) (AID 2282949).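 Also: background control marker of the multiplexed CIS panel rather than a real target.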 To be noted: HepG2 Attagene cis-factorial M32 reporter, mRNA; actives raise or lower the signal. An outline of the steps:
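HepG2 human liver cells transiently transfected with cis-promoter-driven multiple reporter transcription units, dosed 24 h. Reporter mRNA quantified by RT-PCR, FAM-labelled primer extension, HpaI digest and capillary electrophoresis; bidirectional fit versus DMSO baseline.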

The nature of assay [4]: ATG_M_06_CIS: Attagene CIS-FACTORIAL HepG2 Assay for M06 Transcription Factor (Internal Marker) (AID 2282950). The conditions noted are these: HepG2 Attagene CIS-FACTORIAL M06 internal marker reporter; actives raise or lower the signal. An outline of the steps: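 One of many multiplexed endpoints: HepG2 reporter mRNA after 24 h dosing, detected by RT-PCR and capillary electrophoresis fluorescence; gain or loss of signal analysed against DMSO.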

For assay [5], the target named is Hypoxia-inducible factor 1-alpha (Homo sapiens) (UniProt Q16665). The experiment in a line: ATG_HIF1a_CIS: Attagene CIS-FACTORIAL HepG2 Assay for human Hypoxia Inducible Factor 1 (HIF1A) (AID 2282951). The conditions noted are these: HepG2 Attagene cis-factorial HIF1a reporter transcription; actives raise or lower the signal. An outline of the steps:
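In this multiplexed cell assay, HepG2 cells bearing transfected cis reporters are dosed for 24 h and reporter mRNA is read by RT-PCR plus capillary electrophoresis; signal increases and decreases are both scored against DMSO.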

Assay [6] deals with Hepatocyte nuclear factor 6 (Homo sapiens) (UniProt Q9UBC0). The experiment in a line: ATG_HNF6_CIS: Attagene CIS-FACTORIAL HepG2 Assay for human Hepatocyte Nuclear Factor 6 (HNF6) (AID 2282952). To be noted: HepG2 Attagene cis-factorial HNF6 reporter transcription; actives raise or lower the signal. The method in brief:
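Endogenous factor activity read in transiently transfected HepG2 via promoter-regulated reporter transcripts. RNA harvested 24 h post-dosing, reverse-transcribed, PCR-amplified, FAM-labelled, HpaI-digested and resolved by capillary electrophoresis; fitted in both directions against DMSO.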

Assay [7] in a line: ATG_MRE_CIS: Attagene CIS-FACTORIAL HepG2 Assay for human Metal Responsive Element (MRE) (AID 2282954). To be noted: HepG2 MRE cis-reporter transcription, Attagene multiplex; actives raise or lower the signal. An outline of the steps:
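Cells were transfected with cis-promoter reporter transcription units, then dosed for 24 h. RNA was reverse-transcribed, amplified, fluorescently labelled and resolved by capillary electrophoresis, and activity was fitted in both directions relative to DMSO.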

The target of assay [8] is Paired box protein Pax-6 (Homo sapiens) (UniProt P26367). The experiment in a line: ATG_Pax6_CIS: Attagene CIS-FACTORIAL HepG2 Assay for human Paired Box 6 (PAX6) (AID 2282956). The conditions noted are these: HepG2 CIS-FACTORIAL PAX6 reporter transcription, RNA readout; actives raise or lower the signal. The method in brief:
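DMSO-referenced bidirectional fits of reporter mRNA fluorescence; HepG2 with transient cis-promoter MRTUs, 24 h post-dose, RT-PCR plus capillary electrophoresis detection.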

The target of assay [9] is Heat shock factor protein 1 (Homo sapiens) (UniProt Q00613). The experiment in a line: ATG_HSE_CIS: Attagene CIS-FACTORIAL HepG2 Assay for human Heat Shock Transcription Factor 1 (HSE) (AID 2282953). The conditions noted are these: HepG2 HSE cis-reporter, Attagene RNA transcription; actives raise or lower the signal. An outline of the steps:
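Using HepG2 with transfected cis-driven reporter constructs, compound effects on endogenous factor activity are scored as reporter mRNA change at 24 h. Detection: RT-PCR, HpaI digestion, capillary electrophoresis; bidirectional fitting to DMSO.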

Assay [10] is described as follows: ATG_PBREM_CIS: Attagene CIS-FACTORIAL HepG2 Assay for human Phenobarbital-responsive Enhancer Module (PBREM) (AID 2282955). To be noted: HepG2 PBREM cis-reporter, Attagene multiplexed transcription; actives raise or lower the signal. The method in brief:
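After a 24 h incubation with test chemical, transfected HepG2 cells yield total RNA; reporter-specific RT-PCR products are fluorescently labelled, HpaI-digested and resolved by capillary electrophoresis against ROX size standards.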

Activity calls are given as the source filed them. The calls were made as follows: active = hit-call score of the fitted dose curve at least 0.9, where 1 is the maximum; inactive = score below 0.9.

Hypoxia-inducible factor 1-alpha (Homo sapiens), sequence (Q16665 whole entry, looked up): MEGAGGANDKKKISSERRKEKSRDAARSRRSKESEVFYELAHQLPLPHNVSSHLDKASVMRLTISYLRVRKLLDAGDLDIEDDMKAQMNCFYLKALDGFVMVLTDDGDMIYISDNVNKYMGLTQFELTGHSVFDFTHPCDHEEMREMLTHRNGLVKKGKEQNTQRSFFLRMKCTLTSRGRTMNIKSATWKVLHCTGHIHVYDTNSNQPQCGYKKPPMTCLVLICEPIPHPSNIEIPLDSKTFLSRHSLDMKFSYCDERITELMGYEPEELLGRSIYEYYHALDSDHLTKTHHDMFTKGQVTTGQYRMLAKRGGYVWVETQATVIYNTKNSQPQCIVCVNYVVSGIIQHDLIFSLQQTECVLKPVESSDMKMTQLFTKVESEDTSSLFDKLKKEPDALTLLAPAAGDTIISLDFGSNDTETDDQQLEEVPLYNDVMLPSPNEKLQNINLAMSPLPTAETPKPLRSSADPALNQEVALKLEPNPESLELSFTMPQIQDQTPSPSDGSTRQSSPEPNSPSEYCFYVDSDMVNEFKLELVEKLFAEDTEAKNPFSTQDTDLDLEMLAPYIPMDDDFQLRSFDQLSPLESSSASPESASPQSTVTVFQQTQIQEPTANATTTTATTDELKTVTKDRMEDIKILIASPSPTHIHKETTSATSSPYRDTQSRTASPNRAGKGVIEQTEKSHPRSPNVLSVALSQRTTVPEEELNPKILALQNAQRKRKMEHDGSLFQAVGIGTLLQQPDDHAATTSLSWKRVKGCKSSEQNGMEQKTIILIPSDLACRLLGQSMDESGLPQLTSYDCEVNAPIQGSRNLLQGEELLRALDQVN
Hepatocyte nuclear factor 6 (Homo sapiens), sequence (Q9UBC0 whole entry, looked up): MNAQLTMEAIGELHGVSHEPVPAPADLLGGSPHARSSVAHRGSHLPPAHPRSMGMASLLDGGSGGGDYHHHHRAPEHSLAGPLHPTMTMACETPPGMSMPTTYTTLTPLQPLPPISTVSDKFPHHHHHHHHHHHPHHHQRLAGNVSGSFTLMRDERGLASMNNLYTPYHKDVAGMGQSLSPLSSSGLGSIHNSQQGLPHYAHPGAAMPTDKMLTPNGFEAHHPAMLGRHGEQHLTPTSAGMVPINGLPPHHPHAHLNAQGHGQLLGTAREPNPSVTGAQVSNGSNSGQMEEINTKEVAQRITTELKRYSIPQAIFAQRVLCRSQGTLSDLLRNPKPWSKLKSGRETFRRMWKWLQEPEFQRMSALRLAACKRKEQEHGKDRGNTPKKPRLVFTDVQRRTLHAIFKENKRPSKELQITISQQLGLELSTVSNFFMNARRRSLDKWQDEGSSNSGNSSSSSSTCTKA
Paired box protein Pax-6 (Homo sapiens), sequence (P26367 whole entry, looked up): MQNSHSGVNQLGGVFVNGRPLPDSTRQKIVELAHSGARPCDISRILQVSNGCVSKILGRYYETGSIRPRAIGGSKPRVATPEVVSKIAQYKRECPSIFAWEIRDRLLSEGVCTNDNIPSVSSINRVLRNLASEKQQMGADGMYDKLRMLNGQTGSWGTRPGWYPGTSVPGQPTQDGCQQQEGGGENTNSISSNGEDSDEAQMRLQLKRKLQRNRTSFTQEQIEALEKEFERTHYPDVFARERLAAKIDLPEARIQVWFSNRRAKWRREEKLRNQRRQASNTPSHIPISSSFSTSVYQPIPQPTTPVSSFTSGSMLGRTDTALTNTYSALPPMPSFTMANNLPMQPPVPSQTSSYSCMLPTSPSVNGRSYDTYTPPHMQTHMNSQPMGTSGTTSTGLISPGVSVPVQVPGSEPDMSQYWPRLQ
Heat shock factor protein 1 (Homo sapiens), sequence (Q00613 whole entry, looked up): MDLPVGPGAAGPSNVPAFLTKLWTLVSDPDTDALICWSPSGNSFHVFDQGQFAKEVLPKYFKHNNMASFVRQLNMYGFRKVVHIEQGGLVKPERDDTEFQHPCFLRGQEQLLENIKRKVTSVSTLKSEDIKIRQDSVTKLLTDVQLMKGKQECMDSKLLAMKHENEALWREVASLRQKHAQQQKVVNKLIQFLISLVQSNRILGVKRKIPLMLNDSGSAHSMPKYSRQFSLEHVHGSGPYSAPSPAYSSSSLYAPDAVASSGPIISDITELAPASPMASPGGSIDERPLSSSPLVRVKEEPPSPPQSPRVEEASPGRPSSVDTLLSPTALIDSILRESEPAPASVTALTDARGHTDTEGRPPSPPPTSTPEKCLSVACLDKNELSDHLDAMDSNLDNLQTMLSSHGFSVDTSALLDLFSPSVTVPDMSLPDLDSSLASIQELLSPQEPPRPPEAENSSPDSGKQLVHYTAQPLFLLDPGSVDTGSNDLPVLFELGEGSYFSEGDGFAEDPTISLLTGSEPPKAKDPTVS

Regarding `CC=Cc1ccc(OC)c(OC)c1`, the call in assay [1], in [2], in assay [3], in assay [4], in assay [5] and in assay [6] was inactive. The call in [7] and in assay [8] was inactive.
Regarding `Cc1ccc(N)c(S(=O)(=O)O)c1`, the compound was called inactive in assay [1], in [2], in assay [3], in assay [4], in [5] and in assay [6]. Also, the compound was classed as inactive in [9], in [7] and in assay [8].
With `CC1C2CC(CC2C2CCCC(O)C2)C1(C)C` (stereo not drawn), the compound was classed as inactive in assay [1], in assay [2], in [3], in [4], in [5] and in assay [6]. For the same compound, the result in assay [9], in assay [7] and in [8] was inactive.
Consider `CCCC(C)C(O)CC` (stereo not drawn), for which the call in assay [1], in [2], in assay [3], in [4], in [5] and in [6] was inactive. The call in [9], in assay [7] and in [8] was inactive.
With `Clc1cc(Cl)c(-c2c(Cl)c(Cl)cc(Cl)c2Cl)cc1Cl`, the result in [1], in [2], in assay [3], in assay [4], in [5] and in assay [6] was inactive. Also, the result in assay [9] and in assay [8] was inactive. Moreover, in assay [7], the AC50 (commonly the concentration giving half of the maximal activity seen) was 29.1 µM (active).
With `CS(C)=O`, the compound was classed as inactive in [1], in assay [2], in assay [3], in assay [4], in assay [5] and in assay [6]. For the same compound, the call in assay [9], in assay [7] and in assay [8] was inactive.
Take `CC(C)(C)c1ccc(C(=O)O)cc1`: the compound was called inactive in assay [1], in assay [2], in [3], in [4], in [5] and in assay [6]. In addition, the compound was called inactive in assay [9], in assay [7] and in assay [8].
As for `CC/C=C\CC/C=C/CO`, the outcome in assay [1], in assay [2], in [3], in [4], in assay [5] and in assay [6] was inactive. For the same compound, the compound was called inactive in assay [7], in [10] and in [8].
Take `CC(C=O)Cc1ccc(C(C)(C)C)cc1` (stereo not drawn): the call in assay [1], in [2], in assay [3], in [4], in assay [5] and in assay [6] was inactive. The result in [7], in assay [10] and in [8] was inactive.
For `CCCCCCCCCCCCCCCC(=O)OC/C=C(C)/C=C/C=C(C)/C=C/C1=C(C)CCCC1(C)C`, the compound was classed as inactive in assay [1], in assay [2], in assay [3], in [4], in assay [6] and in [9]. In addition, the result in assay [7], in assay [10] and in [8] was inactive.
Take `CC(=O)NCCO`: the call in assay [1], in assay [2], in assay [3], in assay [4], in assay [5] and in assay [6] was inactive. Besides, the compound was classed as inactive in [7], in assay [10] and in assay [8].
As to `CC(C)(C)C1=CC(=O)C(C(C)(C)C)=CC1=O`, the AC50 is 50 µM (active) in [1]; 71.2 µM (active) in assay [2]; 33.3 µM (active) in assay [5]; 78.1 µM (active) in assay [6]; 50 µM (active) in assay [7]; 61.5 µM (active) in [8]. For the same compound, the result in assay [3], in assay [4] and in assay [10] was inactive.
As to `O=P(O)(O)O`, the compound was called inactive in assay [1], in [2], in assay [3], in assay [4], in assay [5] and in assay [6]. The compound was called inactive in [9], in [7] and in [8].
Consider `IC(I)I`, for which the result in assay [1], in assay [2], in assay [3], in assay [4], in [5] and in [6] was inactive. For the same compound, the call in assay [9], in [7] and in assay [8] was inactive.
As to `OCC#CCO`, the result in [1], in [2], in assay [3], in assay [4], in assay [5] and in assay [6] was inactive. Also, the outcome in assay [7] and in [8] was inactive.
Take `[Cl][Au]([Cl])[Cl]`: the result in assay [1], in assay [2], in [3], in [4], in assay [5] and in [6] was inactive. Moreover, the result in [7] and in [8] was inactive.
In the case of `C=Cc1ccncc1`, the result in assay [1], in [3], in [4] and in assay [10] was inactive. Moreover, the AC50 in [2] is 55.9 µM (active); in assay [6] it was 33.9 µM (active); in assay [9], 75.8 µM (active); in [7], 28.2 µM (active); in [8], 33.1 µM (active).
With `Clc1ccc(C(c2ccccc2Cl)C(Cl)Cl)cc1` (stereo not drawn), the compound was classed as inactive in [1], in assay [3], in assay [4], in [6], in [9] and in assay [10]. In addition, the compound was called inactive in assay [8]. In addition, the AC50 in assay [2] was 60.9 µM (active); in [7], 171 µM (active).
`CC=Cc1ccc(OCC)c(O)c1`: the call in assay [1], in [2], in [3], in [4], in assay [6] and in [9] was inactive. The call in [7], in assay [10] and in assay [8] was inactive.
Regarding `CCc1ccc(O)c(OC)c1`, the outcome in assay [1], in assay [3], in assay [4], in [5], in [6] and in assay [9] was inactive. Moreover, the call in [7], in [10] and in assay [8] was inactive.
With `CCN(CCC#N)c1ccc(N=Nc2ccc([N+](=O)[O-])cc2)cc1`, the outcome in assay [1], in [2], in assay [4], in [5], in [6] and in assay [7] was inactive. In addition, the result in assay [10] and in assay [8] was inactive.
As to `C=CCCC(=O)/C=C/C1C(C)=CCCC1(C)C` (stereo not drawn), the call in assay [1], in assay [2], in [4], in [6], in [10] and in assay [8] was inactive. For the same compound, the AC50 in assay [9] is 152 µM (active); in [7] it was 150 µM (active).
Regarding `CC(C)Nc1nc(N)nc(Cl)n1`, the outcome in assay [1], in assay [2], in assay [5], in assay [6], in assay [9] and in assay [7] was inactive. The outcome in [10] and in assay [8] was inactive.
`CCOCCOCCOCC`: the compound was classed as inactive in assay [1], in assay [3], in assay [6], in assay [9], in assay [7] and in [10]. Further, in assay [8], the result was inactive.
